Test results published in ChEMBL document CHEMBL1201862, “PubChem BioAssay data set” (2004).
Among all 400,000 compounds or so, about 2,100 (0.53%) were called active. Inconclusive results (about 14%) are left out. The sample holds actives, similar compounds and a random draw of the others, so the mix is not that of the screen. How the calls were made is not given here.

Target: Ataxin-2 (Homo sapiens) (UniProt Q99700)
Experiment: qHTS for Inhibitors of ATXN expression.
Format: functional

Ataxin-2 (Homo sapiens), sequence (Q99700 whole entry): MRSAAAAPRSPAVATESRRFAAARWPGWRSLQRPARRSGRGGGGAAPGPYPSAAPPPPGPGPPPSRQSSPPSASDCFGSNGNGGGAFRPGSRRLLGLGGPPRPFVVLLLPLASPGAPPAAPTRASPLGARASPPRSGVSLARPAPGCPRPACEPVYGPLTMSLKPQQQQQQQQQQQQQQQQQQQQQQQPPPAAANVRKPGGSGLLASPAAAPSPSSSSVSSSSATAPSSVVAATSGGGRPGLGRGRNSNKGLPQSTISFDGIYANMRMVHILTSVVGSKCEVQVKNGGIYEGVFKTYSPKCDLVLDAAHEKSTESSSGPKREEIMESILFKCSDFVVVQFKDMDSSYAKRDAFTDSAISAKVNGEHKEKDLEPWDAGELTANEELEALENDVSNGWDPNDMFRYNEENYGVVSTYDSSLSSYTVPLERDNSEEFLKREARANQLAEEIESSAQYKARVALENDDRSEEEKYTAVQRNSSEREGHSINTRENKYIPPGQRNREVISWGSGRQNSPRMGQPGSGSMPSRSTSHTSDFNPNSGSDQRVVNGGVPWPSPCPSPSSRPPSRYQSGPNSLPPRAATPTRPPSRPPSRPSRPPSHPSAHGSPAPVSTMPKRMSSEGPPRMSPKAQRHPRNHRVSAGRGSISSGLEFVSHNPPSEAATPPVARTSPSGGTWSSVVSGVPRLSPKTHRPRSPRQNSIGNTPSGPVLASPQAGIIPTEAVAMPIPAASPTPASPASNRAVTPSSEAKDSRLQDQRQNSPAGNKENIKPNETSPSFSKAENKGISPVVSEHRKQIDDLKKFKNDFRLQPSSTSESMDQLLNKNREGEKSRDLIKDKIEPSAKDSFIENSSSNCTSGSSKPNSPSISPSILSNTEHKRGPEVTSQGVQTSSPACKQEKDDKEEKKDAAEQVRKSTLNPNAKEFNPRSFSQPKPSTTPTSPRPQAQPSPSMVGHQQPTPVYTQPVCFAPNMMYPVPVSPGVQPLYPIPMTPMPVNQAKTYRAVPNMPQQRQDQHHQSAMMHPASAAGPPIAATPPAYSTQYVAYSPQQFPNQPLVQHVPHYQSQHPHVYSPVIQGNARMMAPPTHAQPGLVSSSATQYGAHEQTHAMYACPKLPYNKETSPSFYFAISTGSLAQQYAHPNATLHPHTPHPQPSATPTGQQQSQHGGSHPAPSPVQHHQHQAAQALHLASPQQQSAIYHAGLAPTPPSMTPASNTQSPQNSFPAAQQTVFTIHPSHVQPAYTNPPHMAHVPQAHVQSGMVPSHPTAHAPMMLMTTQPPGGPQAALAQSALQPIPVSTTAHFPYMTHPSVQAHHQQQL

SMILES | Potency
Cc1cnc(-n2ncc(C(=O)N3CCN(C(C)C)CC3)c2-c2ccco2)nc1-c1ccc(F)cc1 | inactive
Cc1ccc(Cl)cc1-n1c(=O)c2sc3ccccc3c2n(CC(=O)NC2CCCC2)c1=O | 11.2 µM (active)
C=CC[C@H](CC(=O)N(CCO)Cc1ccccc1)C(=O)N[C@H](COC(=O)[C@@H](CC=C)Cc1ccc(F)cc1)C(C)(C)C | 28.2 µM (active)
OCCC1CN(C2CCN(c3ccccc3F)CC2)CCN1Cc1ccccc1 (configuration not stated) | inactive
O=C(N/N=C/c1c(O)ccc2ccccc12)c1[nH]ncc1Br | inactive
O=C(COc1ccc(Br)cc1)N1CCc2ccccc21 | inactive
O=C(CCCCC(=O)NN=Cc1ccc2c(c1)CCC2)NN=Cc1ccc2c(c1)CCC2 | inactive
CCCCCCn1c(SCCOC)nc2c1c(=O)[nH]c(=O)n2C | inactive
CCOC(=O)c1cc2c(=O)n3ccccc3nc2n(Cc2ccco2)/c1=N/C(=O)c1ccc(OC)cc1 | inactive
Cc1c(NC(=O)COC(=O)/C=C/c2cccc(F)c2)c(=O)n(-c2ccccc2)n1C | inactive
O=C(OCc1ccccc1)c1ccc(NCc2cc(O)ccc2O)cc1 | 8.91 µM (active)
Cc1cc(OCC(=O)N2CCC(O)(c3ccc(Cl)cc3)CC2)c2c(C)cc(=O)oc2c1 | inactive
CCN(Cc1ccncc1)C(=S)Nc1ccccc1C | inactive
Cc1cccc(C)c1NC(=O)CN(C)C(=O)c1cccc(NS(=O)(=O)c2ccccc2)c1 | inactive
[N-]=[N+]=CC(=O)CNC(=O)[C@@H](Cc1ccccc1)N1C(=O)c2ccccc2C1=O | 20 µM (active)
CC(C)N1CCN(Cc2ccc(C#CCCO)cc2)CC1CCO (configuration not stated) | inactive
COc1ccc(C2c3ccc4ccccc4c3Oc3ncn(CCN4CCOCC4)c(=N)c32)cc1 (configuration not stated) | 14.1 µM (active)
O=c1c(O)c(-c2cccs2)oc2ccc(Cl)cc12 | inactive
CCCCOC(=O)c1ccc(NC(=O)C(=O)NCCN(CC)CC)cc1 | inactive
Cc1cc(C)cc(NC(=O)Nc2ccccc2N2CCCCC2)c1 | inactive
Cc1cscc(C)c1=S | inactive
CCCCc1cc(=O)oc2cc(OCC(=O)Nc3cccnc3)c(Cl)cc12 | inactive
CCc1cnc(Nc2nc(C(N)Cc3ccc(F)cc3)cs2)nc1 (configuration not stated) | 25.1 µM (active)
COc1ccc(NC(=O)c2cc(-c3ccco3)on2)c(OC)c1 | inactive
Cc1cccn2c(=O)c3cc(C(=O)NCc4ccccc4)c(=N)n(CCCN4CCOCC4)c3nc12 | inactive

SMILES | Potency
CCN(CC)c1ccc(C(=O)N/N=C/c2ccc(N3CCOCC3)cc2)cc1 | inactive
COc1ccc2cc3cc(C(=O)Nc4ccccc4N4CCN(C)CC4)oc3nc2c1 | 39.8 µM (active)
CCOC(=O)c1ccc(N2C(=O)c3[nH]nc(-c4ccccc4)c3C2c2ccc(CC)cc2)cc1 (configuration not stated) | 39.8 µM (active)
O=C(Cc1ccc(Cl)cc1)Nc1ccc(-c2nnc(-c3ccco3)o2)cc1 | 39.8 µM (active)
COc1ccc(CCn2c(=N)c(C(=O)NCC3CCCO3)cc3c(=O)n4ccccc4nc32)cc1 (configuration not stated) | 15.8 µM (active)
COc1ccc2c3c(cccc13)C(=O)CC2 | inactive
Oc1ncnc2sc3c(c12)CN(Cc1ccccc1)CC3 | inactive
CCCCN(C)S(=O)(=O)c1ccc(C(=O)Nc2sc3c(c2C(=O)OCC)CCN(C(C)C)C3)cc1 | inactive
Cc1ccc(NC(=O)CSc2nc3ccccc3c(=O)n2CCCC(=O)NCCCN2CCOCC2)cc1 | inactive
COc1ccc(OC)c(S(=O)(=O)Nc2ccc(O)c3ccccc23)c1 | 28.2 µM (active)
COc1cc(/C=C2\C(=N)N3N=C(CC(=O)N4CCOCC4)SC3=NC2=O)cc(OC)c1O | inactive
Nc1c(N(CCC2=CCCCC2)C(=O)COc2ccc(F)cc2)c(=O)[nH]c(=O)n1Cc1ccccc1 | 39.8 µM (active)
CCOC(=O)c1c(NC(C)=O)sc2c(OCC(O)CNC(C)(C)C)c(Br)ccc12 (configuration not stated) | 39.8 µM (active)
CCCCCCn1c(=O)n2n(c1=O)[C@@H]1CN(S(=O)(=O)c3ccc(C)cc3)C[C@]1(O)[C@@H](OC(=O)NCc1ccccc1F)C2 | 35.5 µM (active)
CC12CCC(=O)N1C(C(=O)N1CCN(S(=O)(=O)c3ccc(Br)cc3Cl)CC1)CS2 (configuration not stated) | inactive
C=C1C(=O)OC2C1CCC(C)=CCCC1(C)OC21 (configuration not stated) | 22.4 µM (active)
O=c1cc(Cl)c(-c2ccccc2)nn1Cc1ccc(Cl)cc1 | inactive
O=C(Nc1ccc(S(=O)(=O)Nc2cnc3ccccc3n2)cc1)c1ccc([N+](=O)[O-])cc1Cl | inactive
CCCN(CCC)CCNC(=O)CCC(=O)Nc1ccc2nc(N3CCOCC3)cc(C)c2c1 | inactive
CC(C)(C)CC(C)(C)NCC(O)COCCOc1ccc(Br)cc1 (configuration not stated) | 39.8 µM (active)
N#Cc1ccc(CN2CCN(C(=O)c3cc(Cl)c4c(c3)OCCO4)CC2)cc1 | inactive
CCN1CCN(c2nc(Nc3cc(OC)ccc3OC)nc(Nc3cc(OC)ccc3OC)n2)CC1 | inactive
Cc1noc(C)c1S(=O)(=O)Nc1ccc(C(C)C)cc1 | inactive
COc1cc(-c2oc3ccc(C)cc3c(=O)c2O)cc(OC)c1OC | inactive
COc1ccccc1C1C2=C(CC(C)(C)CC2=O)N(CC(=O)O)C2=C1C(=O)CC(C)(C)C2 | inactive

SMILES | Potency
CN(CC(=O)Nc1ccccc1Sc1ccccc1)C1CCCCC1 | inactive
COc1ccc(NC(=O)CSc2nc3ccsc3c(=O)n2Cc2ccccn2)c(OC)c1 | inactive
Cc1nnc(N2CCCC(C(=O)Nc3cc(F)ccc3F)C2)c2nn(-c3ccccc3)c(C)c12 (configuration not stated) | 35.5 µM (active)
CC[C@@H]1C(c2ccccc2)=NN(c2ccccc2)[C@H]1C(=O)N1CCOC1=O | inactive
Cc1cccn2c(=O)c3cc(C#N)c(=O)n(-c4nnc(SCc5ccc(F)cc5)s4)c3nc12 | inactive
CCCCn1c(SCCN2CCCCC2)nc2c1c(=O)n(C)c(=O)n2C | inactive
COc1ccc(CCC(C)NCc2ccc(F)cc2)cc1 (configuration not stated) | inactive
CCOCCCn1c(=N)c(C(=O)NC2CCCCC2)cc2c(=O)n3ccccc3nc21 | inactive
CCc1c(O)nc2c(c(C)nn2-c2ccccc2)c1C | inactive
COc1cc2oc3cc(C#Cc4ccc(N)cc4)ccc3c(=O)c2cc1OC | inactive
C=CC[C@@H](Cc1ccc(F)cc1)C(=O)OC[C@H]1CCCN1C(=O)[C@@H](CC=C)CC(=O)N(CCO)Cc1ccccc1 | 39.8 µM (active)
COc1cc(C)c(/C=C(\C#N)C(=O)Nc2ccc(C)cc2)cc1C(C)C | inactive
Nc1nc(O)nc(O)c1N=Cc1ccccc1 | inactive
CCCCCC(=O)N1C[C@@H](n2cc(COC(=O)c3ccccc3)nn2)[C@H](O)C[C@@H]1c1ccc(Cl)cc1 | 31.6 µM (active)
Cc1c(CC(=O)N2CCN(C(=O)C3COc4ccccc4O3)CC2)c(=O)oc2cc(O)cc(O)c12 (configuration not stated) | inactive
FC(F)(F)c1nnc(-c2ccccc2)nc1Sc1ccccc1 | 39.8 µM (active)
CCN(CC)Cc1c(O)ccc2cc(-c3nc4ccccc4n3C)c(=O)oc12 | inactive
CCCc1c(-c2ccc(Cl)cc2)ncn1Cc1ccccc1OC | 44.7 µM (active)
Cc1ccc(C)c(N2CCN(C(=O)CCC(=O)Nc3ccc4nc(N5CCCCC5)cc(C)c4c3)CC2)c1 | inactive
CCCOc1c(Br)cc(C2C3=C(CCCC3=O)N(C)C3=C2C(=O)CCC3)cc1OC | inactive
COC(=O)c1ccc(NC(=O)c2c(NCc3ccc(C)o3)sc3c2CCCC3)cc1 | 35.5 µM (active)
CCc1c(C)c2cc3c(c(C)c2oc1=O)OCN(CCc1ccccc1F)C3 | inactive
COCCn1c(N)c(C(=O)NCC2CCCO2)c2nc3ccccc3nc21 (configuration not stated) | inactive
O=C(CSc1nnc(NC(=O)c2ccco2)s1)NCc1ccc2c(c1)OCO2 | inactive
CC(C)C[C@@H](CN1CCC[C@H]1CN1C(=O)C(=O)NC[C@@H]1Cc1ccccc1)N1C[C@H](Cc2ccccc2)N(CC2CCCCCC2)C(=O)C1=O | 20 µM (active)

SMILES | Potency
O=C1/C(=C\c2cccc(O)c2O)SC(=S)N1Cc1ccccc1 | 31.6 µM (active)
COc1ccc(-c2sc3cc(OC)ccc3c2-c2ccc(OCCN3CCCCC3)cc2)cc1 | 25.1 µM (active)
c1ccc(-c2nnc(SCC3CCCCO3)nc2-c2ccccc2)cc1 (configuration not stated) | inactive
CC(C)(C)c1ccc(OCC(=O)NNC(=O)Nc2ccccc2)cc1 | inactive
N#Cc1c(-c2cccc(Br)c2)cc(-c2ccco2)nc1O | inactive
O=C(N/N=C/C(Br)=C/c1ccccc1)c1ccncc1 | 31.6 µM (active)
CC(=O)c1cc2c(s1)-c1cc(F)ccc1OC2 | inactive
N=c1oc2cc(O)ccc2cc1C(=O)Nc1nc2ccccc2s1 | inactive
CC1CC(C)CN(CC(=O)N2CCOCC2)C1 (configuration not stated) | inactive
C/C(=N\N1C(=O)c2ccccc2NC1c1ccco1)c1ccccc1O (configuration not stated) | 2 µM (active)
CCOC(=O)c1sc2ncnc(N3CCN(C)CC3)c2c1C | inactive
Cc1cc(-c2ccc(Br)s2)nc(-n2cccc2)n1 | inactive
COc1ccc(-c2nc(CSCC(=O)N3CCN(c4ccccc4F)CC3)c(C)o2)cc1 | 31.6 µM (active)
CCCCN(C)C(=O)c1ccc2c(c1)N(Cc1cccc(F)c1)C(=O)c1ccccc1S2 | 25.1 µM (active)
CC(=O)N(Cc1ccccn1)Cc1ccco1 | inactive
Cn1c(C(=O)NCCN2CCOCC2)cc2c(=O)n3ccccc3nc21 | inactive
CC(=O)c1ccc(NC(=O)CCCN2C(=O)/C(=C/C(C)=C/c3ccccc3)SC2=S)cc1 | 25.1 µM (active)
O=[N+]([O-])c1ccc(-c2cn3nc(-c4ccccc4)c(-c4ccccc4)nc3n2)cc1 | inactive
O=C1c2[nH]nc(-c3ccc(Br)cc3)c2C(c2cccc(O)c2)N1c1ccc(Cl)cc1 (configuration not stated) | 28.2 µM (active)
COc1ccc(NC(=O)c2ccc(NC(=O)CN3CCN(c4ccc(O)cc4)CC3)cc2)cc1 | 31.6 µM (active)
O=[N+]([O-])c1ccc(-c2nc(NCC3CCCO3)c3ccccc3n2)cc1 (configuration not stated) | inactive
COC1=C(OC)C(=O)C(Sc2ccc3ccccc3c2)=CC1=O | 33.6 µM (active)
